# Measurements reported in PubChem BioAssay AID584 (National Center for Advancing Translational Sciences (NCATS), 2007).
# Screen size: about 71,000 compounds; about 65 (0.09%) were called active. Entries that show only a call come without a potency. The sample as a whole holds a higher share of actives than the screen did. A number with no mark means an inactive call. Calls come from the whole dose curve; as a rule, active = well fitted curve in the direction sought with a large enough effect; inconclusive = small, poorly fitted or top-dose-only effect; inactive = flat fitted curve, though single readings scatter.
# Target: Beta-lactamase (Escherichia coli (strain K12)) (UniProt P00811)
# Assay: Promiscuous and Specific Inhibitors of AmpC Beta-Lactamase (assay with detergent)
# Details: purified AmpC, nitrocefin hydrolysis with detergent; series mostly up to 28.7 µM
# Procedure: NIH Molecular Libraries Screening Centers Network [MLSCN]
# NIH Chemical Genomics Center [NCGC]
# PI Name: Shoichet, Brian K.
# This aggregation profiling approach exploits the sensitivity of aggregate formation to detergent. Inhibition of b-lactamase is measured in the presence and absence of 0.01% Triton X-100. This particular assay had the prescence of 0.01% Triton X-100. See Pubchem assay "Promiscuous and Specific Inhibitors of AmpC Beta-Lactamase (assay without detergent)" for related screen. Compounds that inhibit only in the absence of detergent are considered likely promiscuous aggregators.
# A screen of 1,030 compounds was performed in Brian Shoichet's lab in 96-well format. AmpC activity was measured by following the absorbance at 480 nm. Nitrocefin is a chromogenic substrate: while nitrocefin is yellow (lmax 390 nm), the product of its hydrolysis is red (lmax 486 nm, 17,000 M-1). AmpC beta lactamase was provided by Brian Shoichet and Brian Feng, UCSF.
# NCGC Assay Protocol Summary:
# 20 mM phosphate buffer, pH 7.0
# Triton X-100: No Detergent screen: 0.0001%, Detergent screen: 0.01%.
# Buffer in columns 3 and 4 as negative control (no enzyme).
# 5.3 nM AmpC in columns 1, 2, 5-48. Titration of UCSF compound 9 control (from 10 mM, then 1:2) pin-transferred to column 2. Column 1 is neutral (100% activity).
# Six uL of reagents were dispensed to 1536-well Greiner black clear bottom plates. Compounds and controls (23 nL) were transferred via Kalypsys PinTool. The plates were incubated for 15 min at room temperature, and then 2 uL of 800 uM solution of nitrocefin was added to start the reaction. The plates were immediately transferred to and read every 20 seconds for 4 min on ViewLux (Perkin-Elmer) High-throughput CCD imager using 480 nm absorbance protocol. During dispense, reagent bottles were kept submerged into 4 deg C water bath.
# Keywords: NIH Roadmap, MLSCN, MLI, MLSMR, qHTS, NCGC, AmpC Beta-Lactamase, Aggregation
# Potency is the fitted concentration of half-maximal effect.
# Beta-lactamase (Escherichia coli (strain K12)), sequence (P00811 whole entry, looked up): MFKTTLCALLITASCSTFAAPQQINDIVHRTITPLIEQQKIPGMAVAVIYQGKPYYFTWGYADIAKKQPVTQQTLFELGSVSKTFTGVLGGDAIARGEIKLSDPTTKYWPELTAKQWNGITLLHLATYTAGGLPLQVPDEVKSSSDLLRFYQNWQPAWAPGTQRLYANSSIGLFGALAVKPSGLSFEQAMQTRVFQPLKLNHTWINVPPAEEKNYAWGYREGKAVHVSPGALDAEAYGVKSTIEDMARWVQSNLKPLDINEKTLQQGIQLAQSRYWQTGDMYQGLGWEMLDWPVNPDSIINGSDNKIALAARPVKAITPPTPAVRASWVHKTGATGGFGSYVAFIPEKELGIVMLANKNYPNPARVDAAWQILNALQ
SMILES,"activity change, negative = inhibition",Potency
O=C1CCc2cc(S(=O)(=O)N3CCC(C(=O)NCc4ccccc4Cl)CC3)ccc2N1,inactive,
O/N=C1\CC2(Cc3nonc31)OCCO2,inactive,
N#Cc1ccccc1-c1ccc2ncnc(NCc3cccnc3)c2c1,inactive,
COc1ccccc1OCCOc1ccc(/C=N/n2cnnc2)cc1,inactive,
CCCCSc1nnc(-c2ccc(NC(=O)CC)cc2)n1C,inactive,
COc1ccc(OCC(=O)N2CCN(C(=O)c3cccs3)CC2)cc1,inactive,
O=C(c1cccs1)N1CCCC(c2nc(-c3ccc(F)cc3)no2)C1 (stereo not drawn),inactive,
CCc1nnc(NC(=O)c2ccc(S(=O)(=O)NC3CCCCC3)cc2)s1,inactive,
Cc1ccn2cc(-c3nonc3C)cc2c1,inactive,
CCCCCCCCCCCC(=O)O[C@H](CC(=O)O)C[N+](C)(C)C,inactive,
NC(=O)c1ccc(OC[C@H](O)CN2CC=C(c3ccc(F)cc3)CC2)cc1,inactive,
COC(=O)[C@@]1(Cc2ccc(OC)cc2)[C@H]2c3cc(C(=O)N4CCCC4)n(Cc4ccc(C(F)(F)F)nc4)c3C[C@H]2CN1C(=O)c1ccccc1,inactive,
COc1ccccc1-n1nnnc1S(=O)(=O)Cc1ccc(Cl)cc1,inactive,
CC(C)(O/N=C(\C(=O)N[C@@H]1C(=O)N2C(C(=O)[O-])=C(C[n+]3ccccc3)CS[C@@H]12)c1csc(N)n1)C(=O)O,,3.98 µM (active)
CCCCCCn1c(CN2CCCC(C)C2)nc2c1c(=O)n(C)c(=O)n2C (stereo not drawn),inactive,
NC(=NC(=O)c1ccccc1)C1=C(O)CCC1=O,inactive,
Cc1cc(C(=O)O)ccc1[N+](=O)[O-],inactive,
O=C(Cn1ccc(=O)[nH]c1=O)Nc1ccc(C(=O)O)c(O)c1,-5.4% [at 5.75 µM],
CC1=CC(=O)C2=C(C)C[C@H](O)[C@@H]3[C@@H](OC(=O)[C@H]3C)[C@H]12,inactive,
CCCCOc1ccc(Cl)cc1CSc1nncn1N,inactive,
CC(C)(C)n1nnnc1C(c1ccc2ncccc2c1)N1CCSCC1 (stereo not drawn),inactive,
O=S(=O)(Nc1ccc2nc(-c3ccco3)[nH]c2c1)c1ccccc1,inactive,
COc1ccccc1CNc1ncnc2ccc(-c3c(C)noc3C)cc12,inactive,
C#CCN1C(=O)C(O)(CC(=O)c2cc(OC)ccc2OC)c2ccccc21 (stereo not drawn),inactive,
O=C(CS(=O)(=O)c1cn(Cc2cccc(F)c2)c2ccccc12)N1CCCCC1,inactive,
O=C(Nc1ccccc1F)c1cc(S(=O)(=O)N2CCCCC2)cs1,inactive,
Nc1scc(-c2ccncc2)c1Cl,inactive,

SMILES,"activity change, negative = inhibition",Potency
O=C(c1ccco1)N1CCC[C@@]2(CCN(Cc3nccs3)C2)C1,inactive,
CCn1c(NCCc2ccc(OC)c(OC)c2)nc2c1c(=O)n(C)c(=O)n2C,inactive,
CCOc1ccc2nc(NCCNS(=O)(=O)c3ccccc3)c(C#N)cc2c1,inactive,
COc1cc(C[C@H](C)N)c(OC)cc1I,inactive,
CC(C)CC(=O)N=C1SC2CS(=O)(=O)CC2N1CCc1ccccc1 (stereo not drawn),inactive,
N#C/C(=C\c1ccc(O)c(O)c1)C(=O)NCc1ccccc1,inactive,
CCC(=O)Nc1ccc2c(c1)nc(CCN1CCN(C)CC1)n2C,inactive,
Cc1cc(N2C(=O)c3ccc(C(=O)NCc4ccccc4)cc3C2=O)no1,inactive,
CCOC(=O)CSc1nnc(CNc2nc(-c3ccccc3)cs2)n1C,inactive,
O=C1N(Cc2ccc3c(c2)OCO3)c2ccccc2C1(O)c1c[nH]c2ccccc12 (stereo not drawn),inactive,
O=C(NC12CC3CC(CC(C3)C1)C2)N1CCCC(CO)C1 (stereo not drawn),inactive,
CC(=O)Oc1ccc(C(=O)Nc2nccs2)cc1,inactive,
COc1ccc(OC)c(C2N(c3ccccn3)C(=O)C3CCCN32)c1 (stereo not drawn),inactive,
O=C(c1cccc(S(=O)(=O)N2CCOCC2)c1)N1CCOCC1,inactive,
COc1ccc2[nH]c(=O)c(CN(Cc3nnnn3CCc3ccccc3)CC3CCCO3)cc2c1 (stereo not drawn),inactive,
O=C(NCc1ccccn1)Nc1ccc(F)cc1,inactive,
CC(=NCc1ccco1)C1=C(O)c2ccccc2C1=O,inactive,
CCNS(=O)(=O)c1ccc(NC(=O)Nc2cccc(C(F)(F)F)c2)cc1,inactive,
O=C(NCc1ccco1)c1ccc(CS(=O)(=O)Cc2ccc(F)cc2)o1,inactive,
CC(C)CSC[C@@H]1O[C@H](n2cnc3c(N)nccc32)[C@H](O)[C@@H]1O,-4% [at 5.75 µM],
O=C(Nc1ccc(NC(=O)c2cccs2)cn1)c1ccco1,inactive,
COc1ccc2[nH]cc(CCNc3cc(-c4ccccc4CN(C)C)ncn3)c2c1,inactive,
C[C@H]1O[C@@H](CC(=O)O)Cc2c1c(O)c1c(O)cc(-c3cc(=O)c4c(=O)c5c(c(=O)c=4c3=O)C[C@H](CC(=O)O)O[C@@H]5C)c(O)c1c2O,-3.2% [at 5.75 µM],
CCOC(=O)c1sc(=S)n2c1[nH]c(=O)c1ccc(C(=O)OC)cc12,inactive,
COc1ccccc1CN1CC2(CCN(S(=O)(=O)c3ccccc3)CC2)C1,inactive,
Clc1ccc(CSc2nnc([C@@H]3CCCN3)o2)cc1,inactive,
